Data published in PubChem BioAssay AID1778 (Sanford-Burnham Center for Chemical Genomics, 2009).
Hit rate of the full screen: of about 290,000 compounds, about 260 (0.09%) were called active. The entries come from a sample that favours actives as a whole. Results with a measured potency or affinity are listed apart. Unmarked numbers belong to inactive results. No stated cut-off is given here; in the data, active means inhibition above about 50%; inactive means the rest.

The compounds below were run against Kappa-type opioid receptor (Homo sapiens) (UniProt P41145) (assay: KOR antagonists, beta-arrestin recruitment, cell-based, luminescence, uHTS (AID 1778)). Conditions: antagonist mode, active compounds read high; at 10 µM unless noted.
Sequence of Kappa-type opioid receptor (Homo sapiens) (P41145 whole entry, looked up): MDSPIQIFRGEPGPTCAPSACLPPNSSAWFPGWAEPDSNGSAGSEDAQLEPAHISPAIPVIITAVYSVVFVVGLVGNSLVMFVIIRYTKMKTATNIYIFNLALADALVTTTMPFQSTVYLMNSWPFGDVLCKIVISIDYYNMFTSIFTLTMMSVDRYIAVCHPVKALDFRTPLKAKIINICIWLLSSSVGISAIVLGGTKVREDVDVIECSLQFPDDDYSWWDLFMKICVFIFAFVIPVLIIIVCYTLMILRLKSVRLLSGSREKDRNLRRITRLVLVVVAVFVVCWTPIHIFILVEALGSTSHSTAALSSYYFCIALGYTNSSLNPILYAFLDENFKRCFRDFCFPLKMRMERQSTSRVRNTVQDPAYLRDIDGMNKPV
Compound `N#CCC(=O)NNC(=S)NC(=O)C(c1ccccc1)c1ccccc1` has an inhibition of -32.2% [at 20 µM].
Compound `Oc1csc(Cc2nc(-c3ccc4ccccc4c3)cs2)n1` has an inhibition of 22.5%.
With `CN(C(=O)COC(=O)c1cc2c(s1)CCCCC2)C1CCS(=O)(=O)C1` (configuration not stated) the inhibition was 31.3%.
`CCN(CC)CCCN=Cc1c(-c2ccccc2)[nH]n(-c2nc3ccccc3s2)c1=O` showed an inhibition of 2.1%.
`Cc1csc(NC(=O)Nc2cccc(Cl)c2)n1` was tested, and the inhibition was -9.6%.
For `CS(=O)(=O)NCCCCCCNS(C)(=O)=O`, the inhibition was -28.3%.
`CCCc1nc2oc3c(N4CCNCC4)ncnc3c2c2c1CCCC2` gave an inhibition of 14.5%.
`COc1ccc(OCC(=O)Nc2cc(NC(=O)c3ccco3)ccc2OC)cc1` was tested, and the inhibition was 4.9%.
`COc1cccc(NC(=O)CSc2nc3ccccc3n2C)c1` was tested, and the inhibition was 2.2%.
For `CCc1cc2c(=O)[nH]c(-c3ccncc3)nc2s1`, the inhibition was -17.3%.
Work on `C=C1C(=O)O[C@@H]2C[C@@H](C)[C@@H]3C=CC(=O)[C@@]3(C)[C@@H](OC(C)=O)[C@H]12` yielded an inhibition of 26.1%.
Work on `CCc1nnc(NC(=O)c2ccc(-c3ccccc3F)o2)s1` yielded an inhibition of -18.1%.
`CCOC(=O)N1CCC(N2CCN(c3cc(C)ccc3C)CC2)CC1` showed an inhibition of 11.6%.
`CCOc1cc(/C=C2\SC(=S)N(Nc3ccccc3)C2=O)ccc1O` was tested, and the inhibition was 9%.
Compound `C[C@H](NC(=O)c1ccccc1)C(=O)Nc1nc(-c2ccccn2)cs1` has an inhibition of -31%.
`CCN(CC)C(=O)Oc1ccc(Cl)c2cccnc12` was tested, and the inhibition was 16.1% [at 20 µM].
Compound `COc1ccc(C(=O)/C=C/C(=O)N(Cc2ccccc2OC)C(C(=O)NC2CCCCC2)c2ccncc2)c(O)c1` (configuration not stated) has an inhibition of 12.2%.
For `O=C(O)CCCc1c(-[n+]2ccccc2)[nH]c2ccccc12`, the inhibition was 5.9%.
`CS(=O)(=O)Nc1cccc2cccnc12` gave an inhibition of 30.9%.
Work on `CC(NC(=O)Cn1nc(C(=O)O)c2ccccc2c1=O)C12CC3CC(CC(C3)C1)C2` (configuration not stated) yielded an inhibition of -21.3%.
`CC(/C=N\N1CCN(c2ccc(Cl)cc2)CC1)=C\c1ccccc1` was tested, and the inhibition was 53.7%.
`O=C(Nc1nc2ccc(S(=O)(=O)N3CCCC3)cc2s1)c1ccccn1` was tested, and the inhibition was -85.6%.
Work on `O=C(O)c1ccc(N/N=C/c2cccc3nccnc23)cc1` yielded an inhibition of 14.2%.
Compound `COc1ccc(C)cc1NC(=O)CN(c1ccc(F)cc1)S(C)(=O)=O` has an inhibition of -4.9%.
With `COc1ccc(SCC(=O)c2cc(C)c(OC(=S)N(C)C)c(C)c2)cc1` the inhibition was -46.3%.
`C/C(=N\Nc1nc(Cl)c(Cl)cc1Cl)c1ccc(S(=O)(=O)NCc2ccco2)cc1` was tested, and the inhibition was -56.4%.
Work on `Nc1nc2sc3c(c2c(=O)s1)CCCC3` yielded an inhibition of -49.8%.
Compound `Cc1ccc(NC(=O)c2cc(N3C(=O)CCC3=O)ccc2N2CCOCC2)cc1` has an inhibition of -2.1% [at 20 µM].
For `Fc1ccc(NC(=S)NC2CC3CCC(C2)N3Cc2ccco2)cc1` (configuration not stated), the inhibition was 22.9% [at 20 µM].
With `COC(=O)C1=CN(C2CC2)C=C(C(=O)OC)C1c1ccc(C(F)(F)F)cc1` the inhibition was -9.8% [at 20 µM].
`O=C(NCCc1ccccc1)C1CC(=O)N(C2CCCC2)C1` (configuration not stated) gave an inhibition of -27.2%.
`COc1ccccc1N(CC(O)COc1ccccc1)S(=O)(=O)c1ccccc1` (configuration not stated) gave an inhibition of 25.7%.
Compound `CN(Cc1cnn(-c2ccccc2)c1)C(=O)C1CCC(=O)N(C2CC2)C1` (configuration not stated) has an inhibition of 9.1%.
In the case of `CCN(CC)S(=O)(=O)c1cc(OC)ccc1N=Nc1ccc(O)c2ncccc12`, the inhibition is reported as -5.1%.
With `CC1(C)CC(=O)C(/C=N/c2ncccc2C(=O)O)=C(O)C1` the inhibition was -24.7%.
Compound `CCN(CC(=O)Nc1ccccc1C(F)(F)F)C(=O)CCc1nc2ccccc2c(=O)[nH]1` has an inhibition of -11.6%.
With `O=C(N/N=C(\c1ccccc1)c1cccnc1)c1cc(O)ccc1O` the inhibition was -0.3%.
For `Nc1c2c(nc3sc4c(c13)CCCC4)CCCCCC2`, the inhibition was -20.4%.
`Cc1c(N=c2scc(-c3ccccc3)n2C)c(=O)n(-c2ccccc2)n1C` gave an inhibition of 16.6%.
`Oc1ccc(CN2CCCCC2)c2cccnc12` gave an inhibition of -7.4%.
`O=[N+]([O-])c1c(Nc2cccc(O)c2)cc(Cl)c2nonc12` was tested, and the inhibition was 114% [at 20 µM] (active).
`NC(=S)c1ncc(C(F)(F)F)cc1Cl` gave an inhibition of -11.8%.
In the case of `Cc1ccc(C(=O)O)cc1-n1c(=O)n(Cc2ccccc2)c(=O)c2[nH]cnc21`, the inhibition is reported as -9.2%.
Compound `CCN(CC)c1cc(NCCO)c([N+](=O)[O-])c2nonc12` has an inhibition of -13.9%.
Compound `CC(=O)c1sc(-c2ccccc2)cc1N` has an inhibition of 4.5%.
`O=C(O)/C=C/c1cccnc1` gave an inhibition of 17.9%.
`O=C(NCCc1ccccn1)c1ccc(OC(F)F)cc1` showed an inhibition of 19.2%.
`CCOc1ccccc1N(C(=O)c1snc(C(N)=O)c1N)C(C(=O)NC1CCCC1)c1cccs1` (configuration not stated) gave an inhibition of -14.9%.
`CCN(CC)CCn1c2ccccc2c2cnc(N=CN(C)C)c(C#N)c21` was tested, and the inhibition was -24.3%.
With `Cc1cc(=S)nc(-c2ccccn2)[nH]1` the inhibition was -17.8%.
`Cc1ccccc1N(C(=O)Cn1nnc(-c2cccs2)n1)C(C(=O)NCCC(C)C)c1ccco1` (configuration not stated) showed an inhibition of 23.7%.
In the case of `CCc1ccc(-n2c(=O)c3c(C)c(C(=O)N(C)C)sc3n(CC(=O)NCc3ccco3)c2=O)cc1`, the inhibition is reported as -11.4%.
In the case of `Cc1cccc(Nc2nc(N)c([N+](=O)[O-])c(N3CC(C)CC(C)C3)n2)c1` (configuration not stated), the inhibition is reported as -15%.
Compound `O=[N+]([O-])c1cc(Cl)c2cccnc2c1O` has an inhibition of 1.5% [at 20 µM].
`Cc1cccc(N2CCN(S(=O)(=O)c3cccc4nonc34)CC2)c1C` was tested, and the inhibition was 3%.
`COCCN(C(=O)c1cccc(OC)c1)c1nnc(-c2ccncc2)s1` was tested, and the inhibition was 24.5%.
`CCCCCn1c(SCCCC)nc2c1c(=O)[nH]c(=O)n2C` showed an inhibition of -43.8%.
For `Cc1ccc(-c2cc(C(=O)Nc3cc(C)ccc3C)[nH]n2)c(O)c1`, the inhibition was 9.1%.
With `CN1/C(=C\C=C2/C(=O)Oc3ccccc3C2=O)C(C)(C)c2ccccc21` the inhibition was -18.4%.
`Oc1ccc(Nc2ccnc3cc(Cl)ccc23)cc1` was tested, and the inhibition was 25.2%.
`NS(=O)(=O)c1ccc(NC(=O)Nc2ccc(S(N)(=O)=O)cc2)cc1` showed an inhibition of 27.6%.
`Oc1ccc(/C=N/Nc2ccnc3cc(Cl)ccc23)c(O)c1` gave an inhibition of 3.8%.
`CC(C)C(=O)NNC(=O)c1ccccn1` was tested, and the inhibition was 13.4%.
With `Cc1ccc2ccc3ccc(C)nc3c2n1` the inhibition was -8.8% [at 20 µM].
`CC(CCc1ccccc1)NC(=O)c1cccc(F)c1` (configuration not stated) showed an inhibition of -19.3% [at 20 µM].
Compound `O=C(NCc1ccco1)c1cccc(C(F)(F)F)c1` has an inhibition of -35.4% [at 20 µM].
`NNC(=O)c1ccc(CSc2cccc3cccnc23)cc1` showed an inhibition of -21.6%.
`Cc1nc(Nc2nc3ccccc3o2)nc2c1CCC2` showed an inhibition of 21.7%.
Compound `CCCCOc1ccc(C(=O)NNC(=S)NC(=O)CC)cc1` has an inhibition of 26.3%.
Work on `O=C(O)c1ccccc1NS(=O)(=O)c1cccc2cccnc12` yielded an inhibition of 1.8%.
Work on `COc1ccc(C(=O)N/N=C/c2ccccn2)cc1OC` yielded an inhibition of -42.3%.
Compound `Cc1csc(SCC(=O)NC(=O)C2CCCCC2)n1` has an inhibition of -17.4%.
`CN(c1ccccc1)S(=O)(=O)c1ccc(NC(=O)c2nc(S(C)(=O)=O)ncc2Cl)cc1` showed an inhibition of 35.2%.
`COc1ccc(-c2c(C)[nH]n3c(=O)c(Cc4ccccc4)c(C)nc23)cc1` showed an inhibition of -5.1%.
For `CC(=O)Nc1ccc(NC(=O)c2nc(S(=O)(=O)Cc3ccccc3)ncc2Cl)cc1`, the inhibition was 23.7%.
`CCCCN(CCCNC(=O)C1CCN(S(=O)(=O)N2CCOCC2)CC1)Cc1ccccc1` was tested, and the inhibition was 28.7%.
`OCC1(Cc2cccc(Cl)c2)CCCN(Cc2sc(N3CCCC3)nc2Cl)C1` (configuration not stated) showed an inhibition of -39.6% [at 20 µM].
In the case of `O=C1C(Cl)=C(Nc2ccc3cn[nH]c3c2)C(=O)c2ccccc21`, the inhibition is reported as 76.4% (active).
For `CN(C)c1nc(=NCc2ccco2)ss1`, the inhibition was 83.2% (active).
With `Oc1c(I)cc(I)c2cccnc12` the inhibition was -35.5%.
`CC1Oc2ccccc2C=C1/C=N/NC(=O)c1ccncc1` (configuration not stated) showed an inhibition of 22.3%.
`COc1ccccc1N1CCN(Cc2cc(Br)c(O)c3ncccc23)CC1` was tested, and the inhibition was 63.3% (active).
For `Oc1[nH]c2ccccc2c1N=NC(=S)NCC1CCCO1` (configuration not stated), the inhibition was -22%.
Compound `COCCN=c1scc(-c2ccc3c(c2)NC(=O)CO3)n1/N=C(\C)c1ccc(O)cc1` has an inhibition of 15.8%.
For `Nc1cc(S(=O)(=O)Nc2cc(Cl)ccc2Cl)ccc1N1CCOCC1`, the inhibition was 6.9%.
`COC(=O)c1cc(C(=O)NCC2CCCCC2)cc([N+](=O)[O-])c1` was tested, and the inhibition was 7.5%.
`COC(=O)c1[nH]c2ccc(C)cc2c1NC(=O)CN1CCN(c2ccc(F)cc2)CC1` showed an inhibition of -0.7%.
`O=C(Nc1ccc(Oc2ccccc2)cc1)c1cnc2n(c1=O)CCS2` was tested, and the inhibition was 0.1%.
For `C/C(=N/NC(=O)c1ccccn1)c1ccc(O)cc1`, the inhibition was 12.9%.
`COc1ccc(N2CCN(C(C)C(=O)N3CC(C)OC(C)C3)CC2)cc1` (configuration not stated) was tested, and the inhibition was -2.4%.
`CCOC(=O)C(C(C)C)C(N)Cc1ccc(F)cc1` (configuration not stated) gave an inhibition of -13.5%.
`CCC(C(=O)OC)n1cnc2c(nnn2-c2ccccc2)c1=O` (configuration not stated) gave an inhibition of -16.1% [at 20 µM].
